# Rows were chosen to be rich in hits. Some 1.6% of all compounds tested hit in one or more screens of this group.
# KCNQ2 pot: KCNQ2 (rat) channel potentiation | CHO-K1 KCNQ2, FluxOR thallium flux fluorescence; hits give high values | B-score at 10 µM | 0.54% of 310,000 active | AID 2239;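 active = fluorescence ratio B-score at least 3 SD of library B-scores, with initial fluorescence B-score within 3 of them, cut at about 5.3 in these data; same plate scores as AID 2156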;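 note: B-score of peak minus minimum over baseline fluorescence ratio after K+ and Tl+ stimulus; positive B-score means potentiation of KCNQ2 with more thallium influx and brighter signal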
# KCNQ2 block: blocks the rat KCNQ2 potassium channel; O88943; CHO-K1 KCNQ2, FluxOR thallium flux, 20 min; hits give low values; B-score at 10 µM; 1.1% of 310,000 active;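 active = fluorescence ratio B-score at most minus 3 library SDs, with starting brightness B-score within 2 library SDs, cut at about -5.5 in these data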
# Kir21 confirm: confirmation of mouse Kir2.1 potassium channel inhibitors; shares compounds with KCNQ2 pot; Tl flux remaining, % of negative control (hits give low values), % at 10 µM; 41% of 2,300 active; Kir2.1-expressing cells, FluxOR thallium flux fluorescence; hits give low values; AID 2032;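 active = Primary-screen hit whose thallium flux fell at least 3 control SD below untreated wells in both duplicates, with normal baseline fluorescence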;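 note: 0% = blank wells without stimulus and 100% = stimulated no-compound controls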
# HEK293 ctr: alters thallium flux in parental HEK293 cells, Kir2.1 counter-screen. shares compounds with KCNQ2 pot. FluxOR thallium flux fluorescence; 0% = unstimulated blank wells. FluxOR signal as % of negative control (100 = no effect), % at 10 µM. 19% of 2,300 active;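 active = dye signal at least 3 control SD above or below untreated wells in both duplicates, raw fluorescence within 3, either direction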;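 note: percent is based on the flux ratio of peak minus minimum fluorescence over baseline F0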
# CHO-K1 Tl ctr: counter-screen for KCNQ2 potentiators: effect in parental CHO-K1 cells. shares compounds with KCNQ2 pot. FluxOR thallium flux fluorescence; zero = vehicle mean+3SD, 100% = vehicle-minus-blank window. activity increase over 3SD of controls, % at 10 µM. 43% of 1,200 active. AID 2282;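 active = signal rise of at least 3 SD above the untreated control mean, in both duplicate wells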;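 note: counter screen of KCNQ2 potentiator hits so any rise reflects channel-independent effects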
# KCNQ1 pot spec: selectivity of KCNQ2 potentiators: effect on human KCNQ1. shares compounds with KCNQ2 pot. 28% of 1,200 active. CHO KCNQ1 stable, FluxOR thallium flux fluorescence; beyond 3SD, as % of vehicle-control signal. activation over 3SD threshold, % at 10 µM;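 active = fluorescence ratio rise of at least 3 SD of vehicle wells above their mean, in both replicate wells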;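 note: 0% = vehicle mean plus 3 SD and 100% = vehicle minus unstimulated blank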
# KCNQ2 pot conf: confirmation of rat KCNQ2 potassium channel potentiators; shares compounds with KCNQ2 pot; CHO-KCNQ2 cells, FluxOR thallium flux fluorescence; potentiation, less the hit threshold, % at 10 µM; 68% of 1,200 active; AID 2287;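 active = fluorescence ratio rising 3 SD or more over the vehicle control mean in both replicates, plus primary screen hit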;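 note: peak minus minimum thallium fluorescence divided by baseline after K/Tl stimulus; 0% = vehicle mean plus 3 SD and 100% = vehicle minus unstimulated blank difference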
# Kir2-1 sel: mouse Kir2.1 off-target activity of KCNQ2 potentiators. shares compounds with KCNQ2 pot. HEK293 Kir2.1, FluxOR thallium flux fluorescence. activity over 3SD threshold, % at 10 µM. 2% of 1,200 active. AID 2345;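 active = fluorescence ratio rise of at least 3 SD above the vehicle-control mean, seen in both replicates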;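 note: 0% = vehicle mean plus 3 SD and 100% = vehicle minus no-stimulus blank window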
# KCNQ2 W236L pot: potentiates the retigabine-insensitive rat KCNQ2 W236L mutant channel; 10% of 940 active; AID 2558; CHO KCNQ2-W236L, automated patch clamp current; current increase over 3SD of negative controls (%), hits give high values, % at 25 µM; shares compounds with KCNQ2 pot;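 active = current increase at least 3 SD of the untreated controls above them in both duplicate recordings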
# Target sequence (O88943 whole entry W236L, looked up): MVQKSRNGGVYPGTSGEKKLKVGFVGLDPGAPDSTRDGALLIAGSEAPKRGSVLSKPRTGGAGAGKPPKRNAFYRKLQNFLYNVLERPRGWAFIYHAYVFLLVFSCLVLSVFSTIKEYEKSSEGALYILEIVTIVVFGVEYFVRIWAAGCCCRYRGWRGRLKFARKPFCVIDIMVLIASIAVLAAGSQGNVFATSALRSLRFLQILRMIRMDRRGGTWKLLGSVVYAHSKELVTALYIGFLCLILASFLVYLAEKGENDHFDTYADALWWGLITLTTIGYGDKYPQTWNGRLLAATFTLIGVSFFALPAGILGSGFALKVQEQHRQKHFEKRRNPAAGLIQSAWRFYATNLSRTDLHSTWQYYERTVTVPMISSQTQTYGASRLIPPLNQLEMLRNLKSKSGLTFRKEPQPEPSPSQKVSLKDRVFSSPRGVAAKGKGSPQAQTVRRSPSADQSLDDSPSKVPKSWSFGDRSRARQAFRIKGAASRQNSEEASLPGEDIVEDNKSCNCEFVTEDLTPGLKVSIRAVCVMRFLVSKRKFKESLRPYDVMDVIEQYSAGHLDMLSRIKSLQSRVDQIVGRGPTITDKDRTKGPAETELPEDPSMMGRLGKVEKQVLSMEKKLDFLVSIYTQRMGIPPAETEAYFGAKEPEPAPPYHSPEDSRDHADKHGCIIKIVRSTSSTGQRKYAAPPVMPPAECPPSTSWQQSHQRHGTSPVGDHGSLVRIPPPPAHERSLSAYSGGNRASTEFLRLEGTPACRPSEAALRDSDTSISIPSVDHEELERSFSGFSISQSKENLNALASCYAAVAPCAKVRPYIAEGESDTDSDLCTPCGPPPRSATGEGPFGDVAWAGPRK
# * marks the source's active call; other numbers are inactive results; i = inactive; / = no result shown.
SMILES,KCNQ2 pot,KCNQ2 block,Kir21 confirm,HEK293 ctr,others
CCC1(c2ccc(F)cc2)NC(=O)N(CC(=O)Nc2cc(S(=O)(=O)N(C)C)ccc2Cl)C1=O (configuration not stated),0.2,i,/,/,
O=C(CCc1nc2ccccc2s1)Nc1cccnc1,1.9,i,/,/,
O=C(CNCc1cccc2ccccc12)Nc1ccccc1[N+](=O)[O-],/,i,/,/,
O=[N+]([O-])c1ccc(Sc2nccn2Cc2ccccc2)c([N+](=O)[O-])c1,/,i,52%*,i,
Cc1cc(C)n2c(Br)c(CSc3nc4ccccc4s3)nc2n1,/,i,/,/,
O=C1OCCC1Sc1nc2ccccc2c(=O)n1-c1ccc(F)cc1 (configuration not stated),/,i,/,/,
Cc1cc(S(=O)(=O)NCC(c2ccc(F)cc2)N2CCN(C)CC2)ccc1F (configuration not stated),1,i,/,/,
CCOc1cccc(CN(C)CC2CCCN(CCc3ccc(Cl)cc3)C2)c1O (configuration not stated),/,i,48%*,i,
COC(=O)c1c2c(nc3ccccc13)CCC2,0.42,i,/,/,
COc1ccccc1NC(=O)C(C)OC(=O)Cc1n[nH]c(=O)c2ccccc12 (configuration not stated),0.51,i,/,/,
COc1ccc(OCC(=O)Nc2c(C(=O)N(CCN(C)C)Cc3ccco3)oc3ccccc23)cc1,/,i,/,/,
COc1ccc(CCC(C)NCc2cccc(Br)c2)cc1 (configuration not stated),/,i,24%*,i,
CC(NS(=O)(=O)c1ccc(Br)s1)c1ccccc1 (configuration not stated),0.04,i,50%*,i,
COCCN1CCN(Cc2nc(Cc3ccc(OC)c(OC)c3)no2)CC1,1.3,i,/,/,
Cc1ccc(CNCc2ccccc2Cl)cc1,/,i,/,/,
CN(Cc1ccccc1F)C(=O)c1sccc1-c1ccccc1,/,i,54%*,i,
C/C(=N\NC(=O)c1cc(C)oc1C)c1ccc2ccccc2c1,/,i,/,/,
O=c1nc2n(c3ccc([N+](=O)[O-])cc13)CCCCC2,/,i,/,/,
Cc1c(C(=O)OCC(=O)N2CCC(C)CC2)oc2ccccc12,11*,i,i,i,CHO-K1 Tl ctr=14*;KCNQ1 pot spec=-5;KCNQ2 pot conf=17*;Kir2-1 sel=-32;KCNQ2 W236L pot=i
COc1ccc(C)cc1Nc1c2c(nc3ccccc13)CCC2,0.19,i,i,i,
COc1cc(Cl)cc2c1Sc1ccccc1/C2=C/CCN(C)C,-7,-7*,36%*,i,
CC(C)CN(C(=O)COc1ccc(Br)cc1C=O)C1CCS(=O)(=O)C1 (configuration not stated),/,i,/,/,
Cc1nc2ccccc2c(=O)n1/N=C/c1ccco1,/,i,/,/,
CC(C)(C)c1ccc(OCC(=O)N(c2ccccn2)C2CCCCC2)cc1,/,i,/,/,
CCOc1ccc(Cl)cc1CNCCCSc1nc(C)cc(C)n1,0.03,i,52%*,i,
SMILES,KCNQ2 pot,KCNQ2 block,Kir21 confirm,HEK293 ctr,others
Cn1c(N)c(C(=O)COC(=O)C2CC(=O)N(Cc3ccccc3)C2)c(=O)n(C)c1=O (configuration not stated),0.23,i,/,/,
COc1ccccc1S(=O)(=O)Cc1ccc(C(=O)NCCCN2CCN(c3ccc(F)cc3)CC2)o1,/,i,/,/,
COCCn1nnnc1C(c1ccccc1)N1CCN(C(=O)c2ccco2)CC1 (configuration not stated),0.67,i,/,/,
CC(=O)Nc1ccc(S(=O)(=O)NCc2ccc3[nH]c(C)cc3c2)cc1,5.4*,i,i,i,CHO-K1 Tl ctr=3.8*;KCNQ1 pot spec=-6;KCNQ2 pot conf=-18;Kir2-1 sel=-36
Cc1ccc(OCC(O)CNCc2ccc(F)cc2)cc1 (configuration not stated),0.29,i,27%*,i,
COc1ccc(S(=O)(=O)N(C)CC(=O)N2CCC(C(N)=O)CC2)cc1Cl,0.93,i,/,/,
COc1cc([N+](=O)[O-])cc2sc(NC(C)=O)nc12,/,i,/,/,
CC(C)c1ccc(OCC(=O)N(c2ccccn2)C2CCCCC2)cc1,/,i,/,/,
CCN1N=C(c2ccccc2)Cn2c1nc1ccccc12,1.3,i,/,/,
CCCCOc1ccc(C(=O)N/C(=C\c2cccc([N+](=O)[O-])c2)C(=O)OCCC)cc1,/,i,/,/,
C=CCNCC(O)COc1ccc(C(C)=O)cc1OC (configuration not stated),0.02,i,/,/,
CC(=O)Nc1ccc(NC(=O)CSc2ccc3nnc(-c4cccnc4)n3n2)cc1,0.5,i,/,/,
OC(CNCCc1ccc(C(F)(F)F)cc1)COC(c1ccccc1)c1ccccc1 (configuration not stated),/,i,51%*,68%*,
CCCn1nc(NC(=O)COC)c2cc3cccc(C)c3nc21,/,i,/,/,
Cc1ccc(/C=N/Nc2nc(C(C)(C)C)cs2)o1,6.9*,i,i,70%*,CHO-K1 Tl ctr=-8;KCNQ1 pot spec=-27;KCNQ2 pot conf=-3;Kir2-1 sel=-33;KCNQ2 W236L pot=i
CSCC(=O)NS(=O)(=O)c1ccc(C)cc1,0.24,i,/,/,
N#C/C(=N\Nc1cccc(C(F)(F)F)c1)C(=O)c1csc(-c2cccnc2)n1,6.4*,i,i,70%*,CHO-K1 Tl ctr=19*;KCNQ1 pot spec=-2;KCNQ2 pot conf=-4;Kir2-1 sel=-36
Cc1cc(C)n2nc(C(=O)OCC(=O)N(C)CC(=O)Nc3ccccc3Cl)nc2n1,2.5,i,/,/,
CN(C)CCOc1ccc(C(C)(C)c2ccccc2)cc1,/,i,/,/,
N#Cc1c(C(F)(F)F)cc(-c2ccc(Cl)c(Cl)c2)nc1SCCN1CCOCC1,0.12,i,/,/,
CCN1CCN(C(c2cccs2)C(C)NC(=S)NC2CCCCC2)CC1 (configuration not stated),/,i,/,/,

# Source: PubChem BioAssay (Johns Hopkins Ion Channel Center)
